# The full data set covers some 7,900 targets. This sample favours those with a hit. About 0.6% of all pairs of compound and target were hits. Unmarked numbers belong to inactive results.
# Key:
# Assay in all cases: log2 fold change, soluble protein after heating vs DMSO (PISA); higher = thermal stabilisation; K562 cells, 10 uM, 30 min; active = over 0.2 and 3.5 SD of the protein, either way, in both replicates (recomputed)
# [1] = compound: C#Cc1cccc(Nc2ncnc3cc(OCCOC)c(OCCOC)cc23)c1 [erlotinib]
# Outline: (§1)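 K562 cells at 2×10^6 cells/mL were treated with 10 μM compound for 30 min. Aliquots were heated for 3 min across 48°C-58°C, pooled, and extracted in PBS with 0.5% NP-40 at 4°C; soluble protein was the supernatant after 21,000xg for 90 min. Soluble protein was quantified by TMTpro 16plex LC-MS/MS with channel sums equalised, and reported as log2 fold change in thermal stability against DMSO controls, with values from duplicates.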
# [2] = compound: C/C(=N\NC(=O)C1=CC(=CC=C1)S(=O)(=O)N2CCOCC2)/C3=C(C=CC(=C3)Cl)O
# Outline: as §1
# [3] = compound: C1=CC(=C(C=C1Cl)C2=NC3=NC=CN=C3C(=N2)NC4=CC=NC=C4)F
# Outline: as §1
# [4] = compound: C1=CC(=CC=C1C2=NC3=C(N2)C=C(C=C3)C(=O)N)OC4=CC=C(C=C4)Cl
# Outline: as §1
# [5] = compound: C1=CC2=C(C=CC(=C2)/C=C\3/C(=O)NC(=NCC4=CC=CS4)S3)N=C1
# Outline: as §1
# [6] = compound: C1=CC2=NC=CN=C2C=C1/C=C/3\C(=O)NC(=O)S3
# Outline: as §1
# [7] = compound: C1=CC=C(C=C1)C2=NC(=C(N2)C3=CC=NC=C3)C4=CC(=C(C=C4)Cl)O
# Outline: as §1
# [8] = compound: C1=CC=C2C(=C1)C3=NNC4=CC=CC(=C43)C2=O
# Outline: as §1
# [9] = compound: C1CCN(C1)C(=O)NC2=CC=CC(=C2)NC3=NC=C(C(=N3)NCCC4=CN=CN4)Br
# Outline: as §1
# [10] = compound: C1CN(CCC1(CC2=CC=C(C=C2)Cl)N)C3=NC=NC4=C3C=CN4
# Outline: as §1
# UniProt Q9ULX3, sequence (Q9ULX3 whole entry, looked up): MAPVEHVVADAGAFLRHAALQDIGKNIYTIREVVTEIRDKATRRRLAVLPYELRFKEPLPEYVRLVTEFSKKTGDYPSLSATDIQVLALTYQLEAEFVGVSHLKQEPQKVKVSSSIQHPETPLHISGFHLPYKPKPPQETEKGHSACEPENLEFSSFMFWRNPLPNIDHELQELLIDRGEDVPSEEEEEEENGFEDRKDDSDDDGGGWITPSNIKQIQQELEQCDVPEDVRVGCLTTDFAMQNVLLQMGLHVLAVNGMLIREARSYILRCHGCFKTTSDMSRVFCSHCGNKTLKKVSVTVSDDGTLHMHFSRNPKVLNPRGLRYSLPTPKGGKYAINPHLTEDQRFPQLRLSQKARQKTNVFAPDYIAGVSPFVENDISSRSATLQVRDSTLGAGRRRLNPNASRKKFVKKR
# UniProt Q96DE0, sequence (Q96DE0 whole entry, looked up): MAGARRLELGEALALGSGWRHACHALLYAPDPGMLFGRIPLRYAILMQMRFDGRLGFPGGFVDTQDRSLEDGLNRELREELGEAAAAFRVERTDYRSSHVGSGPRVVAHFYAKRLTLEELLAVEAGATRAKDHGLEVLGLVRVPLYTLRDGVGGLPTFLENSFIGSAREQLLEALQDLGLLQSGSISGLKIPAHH
# UniProt Q9Y2X3, sequence (Q9Y2X3 whole entry, looked up): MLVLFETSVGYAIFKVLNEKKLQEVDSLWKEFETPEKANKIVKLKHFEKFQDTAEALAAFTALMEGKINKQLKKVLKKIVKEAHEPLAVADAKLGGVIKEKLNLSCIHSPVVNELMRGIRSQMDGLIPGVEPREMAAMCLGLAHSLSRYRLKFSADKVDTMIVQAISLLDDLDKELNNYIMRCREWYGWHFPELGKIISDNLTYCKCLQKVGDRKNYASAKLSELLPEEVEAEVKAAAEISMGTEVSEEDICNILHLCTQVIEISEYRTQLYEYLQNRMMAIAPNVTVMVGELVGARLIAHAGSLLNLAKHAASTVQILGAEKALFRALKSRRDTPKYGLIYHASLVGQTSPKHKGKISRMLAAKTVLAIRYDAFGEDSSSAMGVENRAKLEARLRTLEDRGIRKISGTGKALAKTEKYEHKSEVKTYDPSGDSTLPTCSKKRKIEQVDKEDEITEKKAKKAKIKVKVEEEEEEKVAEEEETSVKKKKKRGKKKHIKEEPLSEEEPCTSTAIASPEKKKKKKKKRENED
# UniProt Q7L1V2, sequence (Q7L1V2 whole entry, looked up): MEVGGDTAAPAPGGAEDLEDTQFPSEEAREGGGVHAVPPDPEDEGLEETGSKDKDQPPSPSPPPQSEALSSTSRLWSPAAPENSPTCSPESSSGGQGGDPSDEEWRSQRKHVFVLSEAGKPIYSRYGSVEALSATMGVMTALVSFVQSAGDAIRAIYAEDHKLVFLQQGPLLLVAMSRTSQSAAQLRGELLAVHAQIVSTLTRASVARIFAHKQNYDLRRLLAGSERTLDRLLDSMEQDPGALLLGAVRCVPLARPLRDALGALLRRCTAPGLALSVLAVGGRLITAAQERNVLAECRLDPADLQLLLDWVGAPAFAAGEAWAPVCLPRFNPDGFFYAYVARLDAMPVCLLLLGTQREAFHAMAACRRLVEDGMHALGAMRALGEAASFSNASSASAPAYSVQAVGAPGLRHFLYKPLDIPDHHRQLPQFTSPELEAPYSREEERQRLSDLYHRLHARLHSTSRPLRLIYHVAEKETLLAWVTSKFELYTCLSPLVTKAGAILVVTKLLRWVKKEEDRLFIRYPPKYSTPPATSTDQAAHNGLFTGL
# UniProt Q9H4L5, sequence (Q9H4L5 whole entry, looked up): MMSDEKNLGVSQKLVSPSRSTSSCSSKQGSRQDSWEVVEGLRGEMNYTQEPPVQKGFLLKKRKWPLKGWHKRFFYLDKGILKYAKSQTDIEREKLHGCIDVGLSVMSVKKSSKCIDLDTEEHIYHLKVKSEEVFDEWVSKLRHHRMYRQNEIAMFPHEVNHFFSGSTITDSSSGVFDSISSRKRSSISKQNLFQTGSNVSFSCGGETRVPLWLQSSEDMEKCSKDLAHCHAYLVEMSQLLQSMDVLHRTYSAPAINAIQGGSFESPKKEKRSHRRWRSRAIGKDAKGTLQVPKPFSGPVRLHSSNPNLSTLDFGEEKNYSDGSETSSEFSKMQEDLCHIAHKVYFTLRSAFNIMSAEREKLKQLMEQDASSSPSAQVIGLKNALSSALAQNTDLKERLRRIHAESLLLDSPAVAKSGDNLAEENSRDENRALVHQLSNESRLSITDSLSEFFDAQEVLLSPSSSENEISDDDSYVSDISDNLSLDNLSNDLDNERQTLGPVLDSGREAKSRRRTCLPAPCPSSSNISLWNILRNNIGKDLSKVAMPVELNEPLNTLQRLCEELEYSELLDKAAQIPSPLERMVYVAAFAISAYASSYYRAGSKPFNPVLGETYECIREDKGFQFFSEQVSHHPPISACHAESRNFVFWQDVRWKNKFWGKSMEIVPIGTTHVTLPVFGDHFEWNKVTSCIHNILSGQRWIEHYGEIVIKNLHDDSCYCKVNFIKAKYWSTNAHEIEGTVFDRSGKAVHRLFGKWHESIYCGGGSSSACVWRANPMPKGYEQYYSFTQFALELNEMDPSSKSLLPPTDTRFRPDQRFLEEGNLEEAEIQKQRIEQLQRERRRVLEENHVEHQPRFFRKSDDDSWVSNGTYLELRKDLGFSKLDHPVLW
# UniProt P49914, sequence (P49914 whole entry, looked up): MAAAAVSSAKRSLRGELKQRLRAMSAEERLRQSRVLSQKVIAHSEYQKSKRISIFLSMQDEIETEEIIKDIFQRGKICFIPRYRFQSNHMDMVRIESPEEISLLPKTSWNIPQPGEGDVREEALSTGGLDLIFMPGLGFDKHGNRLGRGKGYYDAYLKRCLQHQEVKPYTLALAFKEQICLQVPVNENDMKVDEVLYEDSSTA
# UniProt Q96RE7, sequence (Q96RE7 whole entry, looked up): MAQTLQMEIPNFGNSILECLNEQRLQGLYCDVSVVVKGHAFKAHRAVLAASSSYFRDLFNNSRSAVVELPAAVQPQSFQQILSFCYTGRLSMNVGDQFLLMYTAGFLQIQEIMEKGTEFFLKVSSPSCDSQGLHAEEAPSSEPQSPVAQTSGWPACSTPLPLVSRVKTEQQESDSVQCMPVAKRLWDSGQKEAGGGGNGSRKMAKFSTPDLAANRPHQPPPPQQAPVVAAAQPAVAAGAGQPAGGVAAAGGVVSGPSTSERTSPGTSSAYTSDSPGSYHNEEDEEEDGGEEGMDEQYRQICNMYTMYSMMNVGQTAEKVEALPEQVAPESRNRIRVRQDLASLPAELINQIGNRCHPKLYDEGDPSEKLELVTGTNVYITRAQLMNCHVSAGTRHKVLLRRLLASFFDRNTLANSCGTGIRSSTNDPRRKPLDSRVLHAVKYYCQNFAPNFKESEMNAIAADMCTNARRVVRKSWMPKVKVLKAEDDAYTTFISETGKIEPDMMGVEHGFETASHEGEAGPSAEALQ
# UniProt Q9BZQ8, sequence (Q9BZQ8 whole entry, looked up): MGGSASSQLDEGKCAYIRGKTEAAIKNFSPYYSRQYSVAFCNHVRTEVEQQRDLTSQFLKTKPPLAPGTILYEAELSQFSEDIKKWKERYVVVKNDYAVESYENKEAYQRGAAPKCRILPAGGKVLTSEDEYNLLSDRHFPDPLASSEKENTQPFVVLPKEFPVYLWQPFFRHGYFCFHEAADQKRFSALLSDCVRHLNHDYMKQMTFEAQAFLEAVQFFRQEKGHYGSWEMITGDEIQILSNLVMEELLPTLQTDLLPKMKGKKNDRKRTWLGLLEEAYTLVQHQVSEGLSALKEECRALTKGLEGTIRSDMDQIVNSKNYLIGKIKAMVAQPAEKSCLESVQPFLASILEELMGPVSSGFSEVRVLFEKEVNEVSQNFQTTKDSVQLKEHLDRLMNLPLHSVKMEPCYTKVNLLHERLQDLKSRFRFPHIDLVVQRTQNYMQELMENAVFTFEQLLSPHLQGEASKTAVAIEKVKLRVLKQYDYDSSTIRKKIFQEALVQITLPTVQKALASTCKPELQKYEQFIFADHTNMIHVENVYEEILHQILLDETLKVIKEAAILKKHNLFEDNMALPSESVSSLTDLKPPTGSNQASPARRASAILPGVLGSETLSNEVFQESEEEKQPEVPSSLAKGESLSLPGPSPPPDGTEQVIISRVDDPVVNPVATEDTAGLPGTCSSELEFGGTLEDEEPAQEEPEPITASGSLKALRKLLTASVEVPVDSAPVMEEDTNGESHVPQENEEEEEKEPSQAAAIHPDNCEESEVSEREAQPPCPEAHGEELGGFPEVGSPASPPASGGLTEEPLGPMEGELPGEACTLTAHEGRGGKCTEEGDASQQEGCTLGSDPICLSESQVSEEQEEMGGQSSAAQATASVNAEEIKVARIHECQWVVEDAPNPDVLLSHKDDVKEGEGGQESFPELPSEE
# UniProt P03886, sequence (P03886 whole entry, looked up): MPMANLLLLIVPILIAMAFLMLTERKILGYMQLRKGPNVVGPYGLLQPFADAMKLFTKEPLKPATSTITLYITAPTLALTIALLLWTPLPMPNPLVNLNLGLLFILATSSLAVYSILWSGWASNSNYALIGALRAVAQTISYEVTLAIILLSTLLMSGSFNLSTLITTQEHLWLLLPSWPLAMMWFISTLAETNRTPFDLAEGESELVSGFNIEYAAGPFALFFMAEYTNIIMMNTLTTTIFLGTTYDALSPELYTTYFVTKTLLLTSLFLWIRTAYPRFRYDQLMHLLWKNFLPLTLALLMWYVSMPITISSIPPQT
# UniProt Q9BRP4, sequence (Q9BRP4 whole entry, looked up): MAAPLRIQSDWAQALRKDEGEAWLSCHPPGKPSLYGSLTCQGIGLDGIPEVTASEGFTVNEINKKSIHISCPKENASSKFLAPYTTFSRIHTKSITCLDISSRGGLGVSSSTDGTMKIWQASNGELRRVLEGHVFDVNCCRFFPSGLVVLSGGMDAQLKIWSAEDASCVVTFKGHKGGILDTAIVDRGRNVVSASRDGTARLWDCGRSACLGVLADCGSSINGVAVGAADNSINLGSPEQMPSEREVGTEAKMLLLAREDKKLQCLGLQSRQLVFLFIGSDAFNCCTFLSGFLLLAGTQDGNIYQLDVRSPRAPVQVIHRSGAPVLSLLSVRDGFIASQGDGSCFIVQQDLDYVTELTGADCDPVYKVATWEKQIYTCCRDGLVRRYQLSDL
Target,log2 fold change [1],log2 fold change [2],log2 fold change [3],log2 fold change [4],log2 fold change [5],log2 fold change [6],log2 fold change [7],log2 fold change [8],log2 fold change [9],log2 fold change [10]
PAFAH1B2 (UniProt P68402),0.195,-0.088,0.134,-0.016,-0.036,-0.034,0.068,0.027,0.128,0.047
PACS1 (UniProt Q6VY07),0.027,0.036,-0.049,0.01,0.016,-0.077,-0.039,-0.084,-0.048,-0.063
NME2P1 (UniProt O60361),0.147,0.012,0.147,0.03,0.04,0.137,-0.163,0.026,0.076,0.078
NOB1 (UniProt Q9ULX3),0.048,0.061,-0.106,0.017,-0.025,-0.08,0.081,0.053,0.045,-0.078
MT-ND1 (UniProt P03886),-0.075,0.031,-0.028,0.097,-0.005,0.032,0.053,0.12,-0.187,0.018
OPHN1 (UniProt O60890),0.022,-0.155,0.101,-0.009,0.24,0.03,-0.007,0.039,0.044,0.04
NACC1 (UniProt Q96RE7),0.134,0.242,0.065,-0.034,-0.017,0.05,-0.02,-0.08,-0.059,-0.01
MRPS6 (UniProt P82932),0.001,0.006,0.006,0.088,0.01,0.112,0.128,0.079,-0.039,-0.093
OGFR (UniProt Q9NZT2),0.009,0.207,-0.011,0.107,0.131,-0.157,0.027,-0.085,0.028,-0.132
NKAP (UniProt Q8N5F7),0.029,0.023,-0.041,0.041,-0.189,-0.047,-0.085,-0.051,-0.064,-0.007
MON1B (UniProt Q7L1V2),0.016,0.04,-0.021,0.023,0.089,-0.01,0.066,-0.004,-0.005,-0.006
NOP58 (UniProt Q9Y2X3),-0.013,0.001,-0.332,-0.001,-0.043,0.034,-0.055,-0.126,-0.156,-0.143
MTHFS (UniProt P49914),0.01,0.062,0.055,-0.003,0.034,-0.024,0.026,0.083,-0.014,-0.12
NEK3 (UniProt P51956),0.003,-0.011,0.096,0.06,-0.063,–,0.039,-0.05,-0.141,0.103
MLST8 (UniProt Q9BVC4),-0.021,0.049,-0.004,0.102,0.116,-0.026,–,-0.111,-0.035,-0.105
OSBPL3 (UniProt Q9H4L5),1.67 (active),0.15,-0.147,0.165,0.094,–,0.255,0.16,-0.021,-0.078

Target,log2 fold change [1],log2 fold change [2],log2 fold change [3],log2 fold change [4],log2 fold change [5],log2 fold change [6],log2 fold change [7],log2 fold change [8],log2 fold change [9],log2 fold change [10]
NCKAP1 isoform 2 (UniProt Q9Y2A7),-0.019,0.096,0.056,0.02,0.015,0.02,0.024,-0.003,-0.037,0.027
NNMT (UniProt P40261),0.037,0.062,0.123,0.021,0.074,0,–,0.028,0.045,0.043
NIBAN1 (UniProt Q9BZQ8),0.014,0.103,-0.022,0.017,0.058,-0.009,-0.005,-0.047,-0.017,-0.06
NQO1 (UniProt P15559),-0.064,0.037,0.089,-0.002,-0.06,-0.005,-0.014,0.269 (active),-0.015,0.065
MNAT1 (UniProt P51948),0.01,0.04,-0.066,0.012,-0.012,0.008,0.002,-0.002,-0.067,-0.01
MRPL34 (UniProt Q9BQ48),-0.029,-0.167,-0.116,0.101,-0.048,-0.03,0.006,0.018,-0.004,-0.174
MORC2 (UniProt Q9Y6X9),0.105,0.033,-0.027,0.051,0.148,-0.097,–,0.421,–,–
PAAF1 (UniProt Q9BRP4),0.038,0.032,0.097,0.068,-0.009,0.009,0.027,0,0.003,0.009
NUDT16 (UniProt Q96DE0),0.081,0,0.111,0.01,-0.034,-0.004,0.014,0.026,-0.085,0.081
MPP1 (UniProt Q00013),0.083,0.098,0.027,0.016,0.004,-0.001,0.012,0.033,-0.048,-0.019
NTMT1 (UniProt Q9BV86),0.039,0.13,0.086,0.002,0.039,0.032,0.006,0.086,-0.101,0.151
MND1 (UniProt Q9BWT6),-0.068,0.034,-0.003,-0.002,-0.011,0.015,-0.019,0.009,-0.081,-0.017
NCBP2AS2 (UniProt Q69YL0),0.033,0.104,–,0.054,0,0.106,-0.029,0.148,0.048,0.113
NDUFB1 (UniProt O75438),-0.015,-0.016,0.209,0.053,-0.102,0.039,–,0.079,-0.05,-0.006
MT-ND2 (UniProt P03891),-0.067,-0.063,–,0.062,-0.108,0.104,0.116,0.044,-0.016,-0.093

# Reference: the supplement of paper PMC10849652
